Experimental data from PubChem BioAssay (Tox21).
Values joined by “and” are separate entries in the source; they are usually repeats but may differ in a detail not shown here. Identical values can stand only once. Inconclusive results are not listed. Where a call stands in place of a potency, no number is given. The source holds several records for some structures; these can differ, active in one and inactive in another. Active and inactive are the calls of the source. Calls follow the shape of the dose curve; as a rule, active = well fitted curve in the direction sought with a large enough effect in the repeat runs; inconclusive = weak or mixed curves; inactive = no such curve, though single readings can be large; an effect the other way counts as inactive or inconclusive.

Experiments:
[1] = A CellTox Green Cytotoxicity Assay to monitor cytotoxicity in HepG2 cells - 32 hour (AID 1224883); also: nearly all actives have a fitted effect of over 50% in size; also: potency is read from the fitted curve at half-maximal effect
Summary of the method: (§1)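 First, HepG2 cells (600/well) mixed with reagent were plated; second, after 5 h at 37 C they received compounds via pintool; third, fluorescence was measured at 0 h through 40 h at 8 h intervals.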

[2] = qHTS RealTime-Glo MT Cell Viability Assay in HepG2 cells - 16 hour (AID 1224885); also: nearly all actives have a fitted effect of over 50% in size; also: potency is read from the fitted curve at half-maximal effect
Summary of the method: (§2)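 HepG2 cells (600/well) were dispensed with RealTime-Glo reagents, incubated 5 h at 37 °C, then treated with compounds in DMSO for up to 40 h. Nonlytic NanoLuc luminescence reflecting viable cells was read at each stated time point.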

[3] = qHTS RealTime-Glo MT Cell Viability Assay in HEK293 cells - 24 hour (AID 1224886); also: nearly all actives have a fitted effect of over 50% in size; also: potency is read from the fitted curve at half-maximal effect
Summary of the method: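 HEK293 cells seeded with NanoLuc/prosubstrate reagent, rested 5 h at 37 C, then dosed and kept at 37 C up to 40 h. Nonlytic real-time luminescence from viable cells read at 0, 8, 16, 24, 32 and 40 h.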

[4] = qHTS RealTime-Glo MT Cell Viability Assay in HEK293 cells - 8 hour (AID 1224887); also: nearly all actives have a fitted effect of over 50% in size; also: potency is read from the fitted curve at half-maximal effect
Summary of the method: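 600 HEK293 cells per well, dispensed already mixed with RealTime-Glo MT reagents. Compound dosing came 5 h later. The same wells were read for luminescence at 0, 8, 16, 24, 32 and 40 h of exposure at 37 C.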

[5] = A CellTox Green Cytotoxicity Assay to monitor cytotoxicity in HepG2 cells - 8 hour (AID 1224890); also: nearly all actives have a fitted effect of over 45% in size; also: potency is read from the fitted curve at half-maximal effect
Summary of the method: as §1

[6] = qHTS assay to identify small molecule antagonists of the estrogen receptor alpha (ER-alpha) signaling pathway using the BG1 cell line in the presence of 0.1 nM 17-beta-estradiol - cell viability counter screen (AID 1259241); also: nearly all actives have a fitted effect of over 40% in size
Summary of the method: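 Live-cell protease activity (CellTiter-Fluor fluorescence, 30 min) was read in the same wells after VM7Luc4E2 cells had been exposed to compounds with 0.1 nM 17beta-estradiol for 22 hr at 37C.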

[7] = qHTS assay to identify small molecule antagonists of the androgen receptor (AR) signaling pathway using the MDA cell line in the presence of 0.5 nM R1881 - cell viability counter screen (AID 1259242); also: nearly all actives have a fitted effect of over 45% in size; also: potency is read from the fitted curve at half-maximal effect
Summary of the method: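 qHTS format. MDA-kb2 (MMTV-luc, AR/GR responsive) + cpd + 0.5 nM R1881 final, 16 hr 37C/0% CO2 → CellTiter-Fluor 30 min → fluorescence intensity.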

[8] = qHTS RealTime-Glo MT Cell Viability Assay in HepG2 cells - 0 hour (AID 1224889); also: nearly all actives have a fitted effect of over 50% in size
Summary of the method: as §2

[9] = A CellTox Green Cytotoxicity Assay to monitor cytotoxicity in HEK293 cells - 16 hour (AID 1224888); also: nearly all actives have a fitted effect of over 35% in size
Summary of the method: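 Dead-cell fluorescence measured kinetically: asymmetric cyanine dye, HEK293, 600 cells/well, 5 h settle, 23 nL cpd/DMSO, 37 C, reads 0–40 h every 8 h.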

C=CCOC(Cn1ccnc1)c1ccc(Cl)cc1Cl (stereo not drawn)
Potency [1]: 49.1 µM (active) and 54.9 µM (active)
Potency [2]: inactive
Potency [3]: 24.6 µM (active)
Potency [4]: inactive
Potency [5]: inactive
Potency [6]: inactive
Potency [7]: inactive

CN(C)[C@@H]1C(=O)C(C(N)=O)=C(O)[C@@]2(O)C(=O)C3=C(O)c4c(O)cccc4[C@@](C)(O)[C@H]3[C@H](O)[C@@H]12
Potency [1]: inactive
Potency [2]: inactive
Potency [3]: inactive
Potency [4]: inactive
Potency [5]: inactive
Potency [6]: inactive
Potency [7]: inactive

CCCC[N+]1(C)CCCCC1
Potency [1]: inactive
Potency [2]: inactive
Potency [3]: inactive
Potency [4]: inactive
Potency [8]: inactive
Potency [5]: inactive
Potency [6]: inactive
Potency [7]: inactive

Nc1ccc(-c2ccc(N)c(Cl)c2)cc1Cl
Potency [1]: 17.5 µM (active) and 14.4 µM (active) and 27.5 µM (active)
Potency [2]: inactive and 49 µM (active)
Potency [3]: 15.6 µM (active) and 24.5 µM (active)
Potency [4]: 24.5 µM (active)
Potency [5]: inactive and 43.6 µM (active)
Potency [6]: inactive
Potency [7]: inactive

CCCCCCCCCCCCn1cc[n+](C)c1
Potency [4]: inactive
Potency [5]: 44 µM (active) and inactive
Potency [6]: inactive

O=C(O)COc1ccc(Cl)cc1Cl
Potency [1]: inactive
Potency [2]: inactive
Potency [3]: inactive
Potency [4]: inactive
Potency [8]: inactive
Potency [5]: inactive
Potency [6]: inactive
Potency [7]: inactive

CCCn1cc[n+](C)c1
Potency [1]: inactive
Potency [2]: inactive
Potency [3]: inactive
Potency [4]: inactive
Potency [5]: inactive
Potency [6]: inactive
Potency [7]: inactive

O=C(O)c1nc(Cl)ccc1Cl
Potency [1]: inactive
Potency [2]: inactive
Potency [3]: inactive
Potency [4]: inactive
Potency [9]: inactive
Potency [5]: inactive
Potency [6]: inactive
Potency [7]: inactive

Oc1cccc2cccnc12
Potency [2]: inactive and 3.89 µM (active)
Potency [3]: 5.49 µM (active) and inactive
Potency [4]: inactive
Potency [9]: inactive
Potency [8]: inactive
Potency [5]: inactive
Potency [7]: inactive

Cc1cc(Cl)ccc1OCC(=O)O
Potency [1]: inactive
Potency [2]: inactive
Potency [3]: inactive
Potency [4]: inactive
Potency [5]: inactive
Potency [6]: inactive
Potency [7]: inactive

Oc1ccccc1-c1ccccc1
Potency [2]: inactive
Potency [3]: inactive
Potency [4]: inactive
Potency [5]: inactive
Potency [6]: inactive
Potency [7]: inactive

C[N+](C)(C)Cc1ccccc1
Potency [1]: inactive
Potency [2]: inactive
Potency [3]: inactive
Potency [4]: inactive
Potency [5]: inactive
Potency [6]: inactive
Potency [7]: inactive

CCCCCCCCCCCCCC[P+](CCCCCC)(CCCCCC)CCCCCC
Potency [1]: 12.4 µM (active) and 17.5 µM (active)
Potency [2]: 13.9 µM (active) and 19.7 µM (active) and inactive
Potency [3]: 5.52 µM (active) and 6.22 µM (active) and 3.46 µM (active)
Potency [4]: 12.4 µM (active) and 17.5 µM (active)
Potency [5]: 19.6 µM (active) and 22.1 µM (active) and inactive
Potency [7]: 9.73 µM (active) and 13.8 µM (active)

CNC
Potency [1]: inactive
Potency [2]: inactive
Potency [3]: inactive
Potency [4]: inactive
Potency [5]: inactive
Potency [6]: inactive
Potency [7]: inactive

CCn1cc[n+](C)c1C
Potency [1]: inactive
Potency [2]: inactive
Potency [3]: inactive
Potency [4]: inactive
Potency [5]: inactive
Potency [6]: inactive
Potency [7]: inactive

COc1ccccc1N
Potency [1]: inactive
Potency [2]: inactive
Potency [3]: inactive
Potency [4]: inactive
Potency [8]: inactive
Potency [5]: inactive
Potency [6]: inactive
Potency [7]: inactive

CCCC[n+]1ccc(C)cc1
Potency [1]: inactive and 48.7 µM (active)
Potency [2]: inactive
Potency [3]: 43.4 µM (active) and inactive
Potency [4]: 30.7 µM (active) and inactive
Potency [5]: inactive
Potency [6]: inactive
Potency [7]: inactive

CCCC[n+]1ccccc1
Potency [1]: inactive
Potency [2]: inactive
Potency [3]: inactive
Potency [4]: inactive
Potency [8]: inactive
Potency [5]: inactive
Potency [6]: inactive
Potency [7]: inactive

COCC(=O)N(c1c(C)cccc1C)C(C)C(=O)OC (stereo not drawn)
Potency [1]: inactive
Potency [2]: inactive
Potency [3]: inactive
Potency [4]: inactive
Potency [8]: inactive
Potency [5]: inactive
Potency [6]: inactive
Potency [7]: inactive
